Laboratory results reported in PubChem BioAssay (EPA / NIEHS).
Active and inactive are the calls of the source. How the source made its calls: active means hit-call score of the fitted dose curve at least 0.9, where 1 is the maximum; inactive means score below 0.9.

Molecular target: Nuclear respiratory factor 1 (Homo sapiens) (UniProt Q16656)
Experiment: ATG_NRF1_CIS: Attagene CIS-FACTORIAL HepG2 Assay for human Nuclear Respiratory Factor 1 (NRF1) Orphan Gene (AID 2282987)
Settings: HepG2 NRF1 cis-element reporter, Attagene multiplex; actives raise or lower the signal
Summary of the method: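 Endogenous factor activity was captured via cis-element-driven reporter transcripts in HepG2 cells. Following 24 h chemical treatment, transcripts were quantified by RT-PCR and capillary electrophoresis.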

Nuclear respiratory factor 1 (Homo sapiens), sequence (Q16656 whole entry, looked up): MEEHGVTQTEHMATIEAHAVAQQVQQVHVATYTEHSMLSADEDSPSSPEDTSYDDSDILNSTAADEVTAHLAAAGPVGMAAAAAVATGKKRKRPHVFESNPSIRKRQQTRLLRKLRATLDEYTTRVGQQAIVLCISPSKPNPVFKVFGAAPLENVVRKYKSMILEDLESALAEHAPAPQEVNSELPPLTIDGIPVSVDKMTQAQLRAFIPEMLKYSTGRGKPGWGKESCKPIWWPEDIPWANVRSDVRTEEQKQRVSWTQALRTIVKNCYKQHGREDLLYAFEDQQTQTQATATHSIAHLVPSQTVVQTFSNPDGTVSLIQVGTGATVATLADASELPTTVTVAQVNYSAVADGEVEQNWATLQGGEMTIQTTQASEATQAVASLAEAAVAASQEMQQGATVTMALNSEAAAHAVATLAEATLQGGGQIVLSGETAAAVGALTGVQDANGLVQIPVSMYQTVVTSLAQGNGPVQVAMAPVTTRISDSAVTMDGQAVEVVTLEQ

**Q.** How did the outcome turn out when `OCCOc1cccc(OCCO)c1` was run?
**A.** The outcome was “inactive”.

**Q.** Which outcome does the source give for `O=C1OC2(c3cc(Br)c(O)c(Br)c3Oc3c2cc(Br)c(O)c3Br)c2c(Cl)c(Cl)c(Cl)c(Cl)c21` here?
**A.** The outcome was “inactive”.

**Q.** How did the outcome turn out when `O=C1c2ccccc2C(=O)N1SC1CCCCC1` was run?
**A.** Its outcome is “inactive”.

**Q.** With `CC(C)c1ccc(C(C)C)cc1` as the molecule, how does the outcome read?
**A.** Its outcome is “inactive”.

**Q.** With `NCCNCCN` as the molecule, how does the outcome read?
**A.** The outcome was “inactive”.

**Q.** Which outcome does the source give for `Nc1ccc(F)c([N+](=O)[O-])c1` here?
**A.** Its outcome is “inactive”.

**Q.** With `Nc1cccc(S(=O)(=O)c2cccc(N)c2)c1` as the molecule, how does the outcome read?
**A.** The outcome was “inactive”.

**Q.** Which outcome does the source give for `C=C(C)C(=O)Nc1ccc(Cl)c(Cl)c1` here?
**A.** Its outcome is “inactive”.

**Q.** For `COc1ccc(OC)c(OC)c1`, which outcome is on record?
**A.** The outcome was “inactive”.

**Q.** For `Clc1sc(Cl)c(Cl)c1Cl`, which outcome is on record?
**A.** Its outcome is “inactive”.

**Q.** With `COC(=O)OC` as the molecule, how does the outcome read?
**A.** Its outcome is “inactive”.

**Q.** For `Cc1ccccc1C=O`, which outcome is on record?
**A.** Its outcome is “inactive”.

**Q.** Which outcome does the source give for `CC(C)(C)c1n[nH]c(=S)n(N)c1=O` here?
**A.** The outcome was “inactive”.

**Q.** For `O=P(c1ccccc1)(c1ccccc1)c1ccccc1`, which outcome is on record?
**A.** The outcome was “inactive”.

**Q.** `CCCC(=O)OCCC(C)CCC=C(C)C` (centres undefined) was tested. Which outcome did it give?
**A.** The outcome was “inactive”.

**Q.** How did the outcome turn out when `CC(C)(C)NC(N)=O` was run?
**A.** The outcome was “inactive”.

**Q.** How did the outcome turn out when `CCC(O)CO` (centres undefined) was run?
**A.** Its outcome is “inactive”.

**Q.** With `CCc1c(C)cc(N)c(CC)c1N` as the molecule, how does the outcome read?
**A.** The outcome was “inactive”.

**Q.** How did the outcome turn out when `CN(C)CCCN` was run?
**A.** Its outcome is “inactive”.

**Q.** With `O=C(O)c1cccc(C(F)(F)F)c1` as the molecule, how does the outcome read?
**A.** Its outcome is “inactive”.

**Q.** How did the outcome turn out when `Cc1ccc(Nc2ccc(O)c3c2C(=O)c2ccccc2C3=O)cc1` was run?
**A.** The outcome was “inactive”.

**Q.** With `Cc1ccc(C=O)s1` as the molecule, how does the outcome read?
**A.** Its outcome is “inactive”.

**Q.** Which outcome does the source give for `C=CC(C)(CCC=C(C)C)OC=O` (centres undefined) here?
**A.** The outcome was “inactive”.

**Q.** With `CC(=O)OCCC(C)CC(C)(C)C` (centres undefined) as the molecule, how does the outcome read?
**A.** The outcome was “inactive”.

**Q.** With `CCCCCCCCCOC(C)=O` as the molecule, how does the outcome read?
**A.** The outcome was “inactive”.

**Q.** Which outcome does the source give for `CC1=CCC2C(C1)C2(C)C` (centres undefined) here?
**A.** Its outcome is “inactive”.

**Q.** Which outcome does the source give for `Cc1ccc2sc3cccc(C)c3c2c1` here?
**A.** Its outcome is “inactive”.

**Q.** With `CCCCCC(=O)OCCc1ccccc1` as the molecule, how does the outcome read?
**A.** The outcome was “inactive”.

**Q.** Which AC50 does the source give for `O=Nc1ccc(Nc2ccccc2)cc1` here?
**A.** Its AC50 is 56.3 µM (active).

**Q.** Which outcome does the source give for `CC(C)c1cccc(O)c1` here?
**A.** The outcome was “inactive”.

**Q.** Which outcome does the source give for `NC(=O)c1ccccc1Cl` here?
**A.** The outcome was “inactive”.

**Q.** With `COC(=O)c1ccc(C)cc1` as the molecule, how does the outcome read?
**A.** Its outcome is “inactive”.

**Q.** How did the outcome turn out when `CNC[C@H](O)c1cccc(O)c1` was run?
**A.** The outcome was “inactive”.

**Q.** Which outcome does the source give for `CCOC(=S)SSC(=S)OCC` here?
**A.** The outcome was “inactive”.
